Laboratory results taken from PubChem BioAssay AID720513 (Broad Institute, 2013).
Screen size: about 2,100 compounds; about 480 (23%) were called active. About 5% were inconclusive and are not listed.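 How the source made its calls: active means fitted curve reaches 40% activation at or below the top valid concentration, in every replicate test; inconclusive means replicate tests disagree on the call; inactive means the rest, including activity in the opposite direction.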 Only a sample is shown. Potency and affinity values are given separately.

Test: PGC1a acetylation increase, cellular AlphaLISA – cell-based, cherry-picked samples, set 6, dose response (AID 720513);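 further: cells made to overexpress flag tagged PGC1a plus GCN5 acetyltransferase by viral infection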
Details: U2OS PGC1a acetylation AlphaLISA, overnight, 0 = neutral, -100 = inhibitor control; series mostly up to 19.5 µM; activation (acetylation increase): at the top concentration

Row | Structure (SMILES) | activation (acetylation increase)
1 | O=C(NNS(=O)(=O)c1ccc(F)cc1)c1ccc(S(=O)(=O)N2CCCCC2)cc1 | 13% (inactive)
2 | N#CC1(NC(=O)Cn2ncc(Cl)c(Cl)c2=O)CCCCC1 | -74.9% (inactive)
3 | C#CCN(C[C@@H]1[C@@H](OC(=O)NCCCCCC)[C@@H](OC(=O)NCCCCCC)Cn2c(=O)ccc(=O)n21)S(=O)(=O)c1ccc(C)cc1 | -98.2% (inactive)
4 | CO[C@H]1CN(C)C(=O)c2ccc(NS(=O)(=O)c3ccccc3)cc2OC[C@H](C)N(C(=O)NC(C)C)C[C@@H]1C | 3.86% [at 21 µM] (inactive)
5 | CCN(CC)S(=O)(=O)c1ccc(C(=O)Nc2cc(S(=O)(=O)N3CCOCC3)ccc2O)cc1 | 19.8% (inactive)
6 | O=C(Nc1cc(S(=O)(=O)N2CCOCC2)ccc1Cl)c1cc([N+](=O)[O-])ccc1Cl | -92.3% (inactive)
7 | CCN(CC)c1ccc(S(=O)(=O)N2CCOCC2)cc1NC(=O)Cn1nc(C)c([N+](=O)[O-])c1C | -32.7% (inactive)
8 | O=C(Cn1cc(C(F)(F)F)ccc1=O)Nc1cc(S(=O)(=O)N2CCOCC2)ccc1Cl | 6.03% (inactive)
9 | Cc1nn(CCCC(=O)O)c(C)c1[N+](=O)[O-] | -1.68% (inactive)
10 | CCC(=O)NC1(Cc2ccc(O)cc2)CCCCC1 | 6.88% (inactive)
11 | COCCNC(=O)CN(C(=O)CCC(=O)Nc1ccccn1)c1ccc(OC)cc1 | -17.2% (inactive)
12 | CCN(CC)CCNc1ccc(C)c2sc3ccc(O)cc3c(=O)c12 | 12.6% [at 5 µM] (inactive)
13 | Cc1cccc(CCN(CC(=O)NC(C)(C)C)C(=O)c2csnn2)c1 | -48.8% (inactive)
14 | Cc1ccc(S(=O)(=O)N(C)C[C@@H]2Oc3cc(C#Cc4ccncc4)ccc3S(=O)(=O)N([C@H](C)CO)C[C@H]2C)cc1 | -91.5% (inactive)
15 | C[C@H]1CN([C@@H](C)CO)S(=O)(=O)c2ccc(C3=CCCC3)cc2O[C@@H]1CN(C)C | 28.7% (inactive)
16 | COc1ccc(S(=O)(=O)N(C)C[C@@H]2Oc3cc(C#CC4CC4)ccc3S(=O)(=O)N([C@H](C)CO)C[C@H]2C)cc1 | 18.8% (inactive)
17 | C[C@@H]1CN([C@@H](C)CO)S(=O)(=O)c2ccc(C3=CCCCC3)cc2O[C@H]1CN(C)C | 13% (inactive)
18 | Cc1ccc(S(=O)(=O)N(C)C[C@@H]2Oc3cc(C#Cc4ccncc4)ccc3S(=O)(=O)N([C@@H](C)CO)C[C@H]2C)cc1 | -83.9% (inactive)
19 | Cc1ccc(S(=O)(=O)N(C)C[C@H]2Oc3cc(C#Cc4ccncc4)ccc3S(=O)(=O)N([C@H](C)CO)C[C@H]2C)cc1 | -84% (inactive)

Row | Structure (SMILES) | activation (acetylation increase)
20 | COc1ccc(S(=O)(=O)N(Cc2cc3ccc(OC)cc3[nH]c2=O)CC2COCCO2)cc1 (configuration not stated) | 4.54% (inactive)
21 | Cn1c2c(c(=O)n(C)c1=O)C(c1cccc(F)c1)C(C#N)=C(N)O2 (configuration not stated) | 20.1% (inactive)
22 | Cc1ccc(S(=O)(=O)N(C)C[C@H]2Oc3ccc(NC(=O)CCC(F)(F)F)cc3C(=O)N([C@H](C)CO)C[C@@H]2C)cc1 | 12.5% (inactive)
23 | CCOC(=O)c1ccc(N2C(=O)CC(N3CCC(O)(c4ccc(Br)cc4)CC3)C2=O)cc1 (configuration not stated) | 25.2% [at 10 µM] (inactive)
24 | Cn1ncc2c(O/N=C(\N)c3ccc(C(F)(F)F)cc3)ncnc21 | -61.7% (inactive)
25 | CCOC(=O)CSc1nc2cc3c(cc2cc1C#N)OCCO3 | 6.89% (inactive)
26 | CC(C)OC(=O)CSc1nc2cccnc2n1-c1ccc(F)cc1 | -7.32% (inactive)
27 | O=C(/C=C/c1ccc(F)cc1)NNC(=O)CCN1CCN(Cc2ccccc2)CC1 | 4.09% (inactive)
28 | Cc1[nH]c(=O)c(C(=O)/C=C/c2ccccc2)c2c1CCCC2 | -103% (inactive)
29 | CC(=O)N1CCN(C(C)=O)C1c1ccccc1 | -5.86% (inactive)
30 | O=S(=O)(Nc1ccccn1)c1ccc(-n2cccn2)cc1 | 9.09% (inactive)
31 | CC1CCN(C(=O)COC(=O)c2ccc(Br)o2)CC1 | 35.8% (inactive)
32 | COc1ccc(OC)c(CNS(=O)(=O)c2cc(-c3cc(C)no3)ccc2OC)c1 | 40.3% (inactive)
33 | CCOc1ccc(S(=O)(=O)N(C)c2ccc(OCC(=O)N3c4ccc(C)cc4C4CN(C)CCC43)cc2)cc1 (configuration not stated) | -9.14% (inactive)
34 | CN(C[C@H]1N[C@@H](CO)[C@@H]1c1ccc(C2=CCCC2)cc1)C(=O)c1ccc(F)cc1 | -85.2% (inactive)
35 | CN1OC[C@@H]2CN(S(=O)(=O)c3cccc4ccccc34)[C@H](c3ccc(N4CCCCC4)cc3)C[C@@H]21 | 30.2% (inactive)
36 | CC(C)CC(OC(=O)c1cccs1)C(=O)NCc1ccco1 (configuration not stated) | 12.3% (inactive)
37 | Cc1cc(C)nc(N2CCC(C(=O)NCc3ccco3)CC2)n1 | 10.2% (inactive)
38 | Cc1ccc(C)n1-c1ccc(-c2nnco2)cc1 | 5.89% (inactive)

Row | Structure (SMILES) | activation (acetylation increase)
39 | COc1ccc2c3c([nH]c2c1)[C@@H](CO)N(C(=O)c1ccccc1)CC31CCN(S(=O)(=O)c2cccs2)CC1 | -4.29% (inactive)
40 | COc1ccc2c3c(n(C)c2c1)[C@H](CO)NCC31CCN(Cc2cc(-c3ccccc3)on2)CC1 | -102% (inactive)
41 | CCN(CC)Cc1c(O)ccc2c([N+](=O)[O-])c(C)n(-c3ccc(OC)cc3)c12 | -12.3% (inactive)
42 | CCOC(=O)CN1C(=O)C(Sc2n[nH]c(-c3ccc(C)cc3)n2)CCc2ccccc21 (configuration not stated) | 3.64% (inactive)
43 | O=C1c2ccc(-c3ccc4c(c3)C(=O)N(CCCO)C4=O)cc2C(=O)N1CCCO | 17.2% (inactive)
44 | CNC[C@H]1Oc2ncc(C#CC3CCCCC3)cc2C(=O)N([C@H](C)CO)C[C@H]1C | 10.7% (inactive)
45 | O=C(Cn1cnc2c(nnn2Cc2ccc(Cl)cc2)c1=O)c1ccccc1 | -24.2% (inactive)
46 | COc1cccc(OCc2nnc(SCC(=O)OCc3ccccc3)o2)c1 | 26.1% (inactive)
47 | COc1ccc(CN(C)C[C@@H]2Oc3ccc(NS(=O)(=O)c4c(C)noc4C)cc3C(=O)N([C@H](C)CO)C[C@H]2C)cc1 | 11.3% [at 21 µM] (inactive)
48 | Cc1cc(C)cc(N(CC(=O)Nc2c(C)n(C)n(-c3ccccc3)c2=O)S(C)(=O)=O)c1 | -1.04% (inactive)
49 | C[C@@H]1CN([C@H](C)CO)C(=O)CCCn2nncc2CO[C@H]1CN(C)S(=O)(=O)c1cn(C)cn1 | -7.5% (inactive)
50 | CN(Cc1ccccc1)C(=O)c1ccc2c(c1)NC(=O)C(N1CCOCC1)S2 (configuration not stated) | -37.4% (inactive)
51 | CCCOc1ccccc1C1C(C(=O)OC)=CN(C(C)C)C=C1C(=O)OC | 8.53% (inactive)
52 | CN(c1cccc(NS(=O)(=O)c2cccs2)c1)S(C)(=O)=O | 30.2% (inactive)
53 | CC(=O)c1ccccc1-c1csc2ncnc(Sc3nnnn3C)c12 | 16.2% [at 10 µM] (inactive)
54 | CCn1c(CNc2ccc(C)cc2)nnc1SCC(N)=O | 4.47% (inactive)
55 | Cc1[nH]nc2ncc(C(=O)c3ccccc3O)cc12 | -21.6% (inactive)
56 | Cn1c(SCc2ccon2)nc2ccccc2c1=O | -6.71% (inactive)
57 | CNC[C@@H]1OCCCC[C@H](C)Oc2ccc(NS(=O)(=O)c3cccs3)cc2C(=O)N([C@H](C)CO)C[C@@H]1C | 0.588% (inactive)
